Measured values: PubChem BioAssay (Tox21)
Results filed as inconclusive are left out. Activity calls are given as the source filed them. Calls follow the shape of the dose curve; as a rule, active = well fitted curve in the direction sought with a large enough effect in the repeat runs; inconclusive = weak or mixed curves; inactive = no such curve, though single readings can be large; an effect the other way counts as inactive or inconclusive.

Experiments:
[1] = qHTS RealTime-Glo MT Cell Viability Assay in HepG2 cells - 24 hour (AID 1224867); also: nearly all actives have a fitted effect of over 50% in size
In short: (§1)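 HepG2 cells (600/well) were dispensed with RealTime-Glo reagents, incubated 5 h at 37 °C, then treated with compounds in DMSO for up to 40 h. Nonlytic NanoLuc luminescence reflecting viable cells was read at each stated time point.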

[2] = qHTS RealTime-Glo MT Cell Viability Assay in HEK293 cells - 32 hour (AID 1224868); also: top concentration of the series differs between compounds; nearly all actives have a fitted effect of over 50% in size
In short: (§2)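 HEK293 cells seeded with NanoLuc/prosubstrate reagent, rested 5 h at 37 C, then dosed and kept at 37 C up to 40 h. Nonlytic real-time luminescence from viable cells read at 0, 8, 16, 24, 32 and 40 h.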

[3] = A CellTox Green Cytotoxicity Assay to monitor cytotoxicity in HEK293 cells - 0 hour (AID 1224869); also: nearly all actives have a fitted effect of over 50% in size
In short: (§3)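 Cells (HEK293, 600/well) and dye reagent are dispensed together. After 5 h at 37 C, 23 nL compound is pinned in. Plates stay at 37 C for 40 h with fluorescence read at 0h, 8h, 16h, 24h, 32h and 40h.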

[4] = qHTS RealTime-Glo MT Cell Viability Assay in HepG2 cells - 40 hour (AID 1224870); also: nearly all actives have a fitted effect of over 50% in size
In short: (§4)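 HepG2 cells (600/well) mixed with RealTime-Glo MT reagent, settled 5 h at 37 C/5% CO2 before compound addition. Nonlytic NanoLuc luminescence from viable-cell prosubstrate reduction read repeatedly during 40 h treatment at 37 C.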

[5] = A CellTox Green Cytotoxicity Assay to monitor cytotoxicity in HEK293 cells - 40 hour (AID 1224871); also: nearly all actives have a fitted effect of over 45% in size
In short: as §3

[6] = qHTS RealTime-Glo MT Cell Viability Assay in HEK293 cells - 16 hour (AID 1224872)
In short: as §2

[7] = qHTS RealTime-Glo MT Cell Viability Assay in HepG2 cells - 8 hour (AID 1224873); also: nearly all actives have a fitted effect of over 55% in size
In short: as §4

[8] = qHTS RealTime-Glo MT Cell Viability Assay in HEK293 cells - 40 hour (AID 1224874); settings: RealTime-Glo luminescence, active compounds read low; also: nearly all actives have a fitted effect of over 50% in size
In short: (§5)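 Real-time viability in HEK293: signal arises when living cells convert a prosubstrate for NanoLuc in the medium, so luminescence tracks viable cell number. Compound (23 nL, DMSO) added 5 h post-seeding; kinetic reads at 0–40 h, 37 C.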

[9] = A CellTox Green Cytotoxicity Assay to monitor cytotoxicity in HEK293 cells - 24 hour (AID 1224875); also: series mostly up to about 77 µM; nearly all actives have a fitted effect of over 45% in size
In short: as §3

[10] = qHTS RealTime-Glo MT Cell Viability Assay in HepG2 cells - 32 hour (AID 1224877); also: nearly all actives have a fitted effect of over 55% in size
In short: as §1

[11] = A CellTox Green Cytotoxicity Assay to monitor cytotoxicity in HepG2 cells - 24 hour (AID 1224878); also: nearly all actives have a fitted effect of over 45% in size
In short: (§6)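 Cells and non-lytic dye reagent are dispensed together (600 HepG2 cells/well) and incubated 5 h before DMSO compound transfer. Kinetic fluorescence is then recorded in the same wells during 40 h at 37 C.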

[12] = A CellTox Green Cytotoxicity Assay to monitor cytotoxicity in HepG2 cells - 40 hour (AID 1224879); also: nearly all actives have a fitted effect of over 40% in size
In short: as §6

[13] = qHTS RealTime-Glo MT Cell Viability Assay in HEK293 cells - 0 hour (AID 1224880); also: top concentration of the series differs between compounds; nearly all actives have a fitted effect of over 45% in size
In short: as §5

[14] = A CellTox Green Cytotoxicity Assay to monitor cytotoxicity in HepG2 cells - 0 hour (AID 1224882); also: nearly all actives have a fitted effect of over 35% in size
In short: as §6

[15] = A CellTox Green Cytotoxicity Assay to monitor cytotoxicity in HepG2 cells - 32 hour (AID 1224883); also: nearly all actives have a fitted effect of over 50% in size
In short: as §6

[16] = A CellTox Green Cytotoxicity Assay to monitor cytotoxicity in HEK293 cells - 8 hour (AID 1224884); also: nearly all actives have a fitted effect of over 35% in size
In short: as §3

[17] = qHTS RealTime-Glo MT Cell Viability Assay in HepG2 cells - 16 hour (AID 1224885); also: nearly all actives have a fitted effect of over 50% in size
In short: as §1

[18] = qHTS RealTime-Glo MT Cell Viability Assay in HEK293 cells - 24 hour (AID 1224886)
In short: as §2

[19] = A CellTox Green Cytotoxicity Assay to monitor cytotoxicity in HepG2 cells - 16 hour (AID 1224876); also: nearly all actives have a fitted effect of over 45% in size
In short: as §6

[20] = A CellTox Green Cytotoxicity Assay to monitor cytotoxicity in HEK293 cells - 32 hour (AID 1224881); also: nearly all actives have a fitted effect of over 40% in size
In short: as §3
% is scaled to controls: 0 for no effect and ±100 for the full control effect.

CC[C@@]1(c2ccccc2)NC(=O)N(C)C1=O
inactive: outcome [1] | outcome [2] | outcome [3] | outcome [4] | Potency [5] | outcome [6] | outcome [7] | max response [8] 14.4% | Potency [9] | outcome [10] | Potency [11] | Potency [12] | Potency [13] | Potency [14] | Potency [15] | Potency [16] | outcome [17] | outcome [18]

CN(C)CCCN(C)C
inactive: activity change, negative = cytotoxicity [1] 0.293% [at 6.97 µM] | activity change, negative = cytotoxic [2] 0.277% [at 6.97 µM] | cytotoxicity [3] 0.262% [at 6.97 µM] | activity change, negative = cytotoxic [4] 1.14% [at 6.97 µM] | cytotoxicity increase [5] -1.24% [at 6.97 µM] | activity change, negative = cytotoxicity [6] -4.3% [at 6.97 µM] | viability change, negative = cytotoxic [7] 0.94% [at 6.97 µM] | max response [8] 0.838% | activity change [9] -1.21% [at 6.97 µM, active compounds read high] | cytotoxicity increase [19] -15.4% [at 6.97 µM] | activity change, negative = cytotoxic [10] 0.21% [at 6.97 µM] | cytotoxicity [11] -15.5% [at 6.97 µM] | activity change, negative = cytotoxicity [13] -1.25% [at 6.97 µM] | cytotoxicity increase [20] -0.385% [at 6.97 µM] | cytotoxicity [14] -10.6% [at 6.97 µM] | cytotoxicity increase [16] -3.24% [at 6.97 µM] | activity change, negative = cytotoxic [17] 0.141% [at 6.97 µM] | activity change, negative = cytotoxicity [18] 3.07% [at 6.97 µM]

C=CC(=O)CC
inactive: outcome [1] | outcome [2] | outcome [3] | outcome [4] | Potency [5] | outcome [6] | outcome [7] | max response [8] 0.33% | Potency [9] | Potency [19] | outcome [10] | Potency [12] | Potency [13] | Potency [20] | Potency [14] | Potency [15] | Potency [16] | outcome [17] | outcome [18]

C[C@]12C=CC(=O)C=C1[C@@H](F)C[C@@H]1[C@@H]2[C@@H](O)C[C@@]2(C)[C@H]1CC[C@]2(O)C(=O)CO
inactive: outcome [1] | outcome [2] | outcome [3] | outcome [4] | Potency [5] | outcome [6] | outcome [7] | max response [8] -0.454% | Potency [9] | Potency [19] | outcome [10] | Potency [11] | Potency [12] | Potency [14] | Potency [15] | Potency [16] | outcome [17] | outcome [18]

CCN1CCN(C(=O)N[C@@H](C(=O)N[C@@H]2C(=O)N3C(C(=O)O)=C(CSc4nnnn4C)CS[C@H]23)c2ccc(O)cc2)C(=O)C1=O
inactive: outcome [1] | outcome [2] | outcome [3] | outcome [4] | Potency [5] | outcome [6] | outcome [7] | max response [8] 15.1% | Potency [9] | Potency [19] | outcome [10] | Potency [12] | Potency [13] | Potency [20] | Potency [14] | Potency [15] | Potency [16] | outcome [17] | outcome [18]

COC(=O)c1cc(Cl)c(NC(C)=O)cc1OC
inactive: outcome [1] | outcome [2] | outcome [3] | outcome [4] | Potency [5] | outcome [6] | outcome [7] | max response [8] 0.647% | Potency [9] | outcome [10] | Potency [11] | Potency [13] | Potency [20] | Potency [14] | Potency [15] | Potency [16] | outcome [17] | outcome [18]

NNC(=O)OCc1ccccc1
inactive: outcome [1] | outcome [2] | outcome [3] | outcome [4] | Potency [5] | outcome [6] | outcome [7] | max response [8] -4.79% | Potency [9] | Potency [19] | outcome [10] | Potency [11] | Potency [12] | Potency [20] | Potency [14] | Potency [15] | Potency [16] | outcome [17] | outcome [18]

C/C=C(\C)C=O
inactive: outcome [1] | outcome [2] | outcome [3] | outcome [4] | Potency [5] | outcome [6] | outcome [7] | max response [8] 8.23% | Potency [9] | Potency [19] | outcome [10] | Potency [13] | Potency [20] | Potency [14] | Potency [15] | Potency [16] | outcome [17] | outcome [18]

CC(=O)O[C@@H]1CC2C3CCc4cc(OC(=O)c5ccccc5)ccc4C3CCC2(C)[C@H]1OC(C)=O (stereo partly drawn)
inactive: outcome [1] | outcome [2] | outcome [3] | outcome [4] | Potency [5] | outcome [6] | outcome [7] | max response [8] 0.184% | Potency [9] | Potency [19] | outcome [10] | Potency [11] | Potency [13] | Potency [20] | Potency [14] | Potency [15] | Potency [16] | outcome [17] | outcome [18]

Cc1cccc(N)n1
inactive: outcome [1] | outcome [2] | outcome [3] | outcome [4] | Potency [5] | outcome [6] | outcome [7] | max response [8] -4.06% | Potency [9] | Potency [19] | outcome [10] | Potency [11] | Potency [13] | Potency [20] | Potency [14] | Potency [15] | Potency [16] | outcome [17] | outcome [18]

CC/C=C\CCCCCCCCCCOC(C)=O
inactive: outcome [1] | outcome [2] | outcome [3] | outcome [4] | Potency [5] | outcome [6] | max response [8] -0.318% | Potency [9] | Potency [19] | outcome [10] | Potency [11] | Potency [12] | Potency [13] | Potency [20] | Potency [14] | Potency [15] | Potency [16] | outcome [17] | outcome [18]

C[C@@H]1NC(=O)[C@@H](N)CNC(=O)[C@H](C2CCNC(N)=N2)NC(=O)/C(=C/NC(N)=O)NC(=O)[C@H](CNC(=O)C[C@@H](N)CCCN)NC1=O (stereo partly drawn)
inactive: activity change, negative = cytotoxicity [1] 4.49% [at 0.29 µM] | activity change, negative = cytotoxic [2] 0.857% [at 0.29 µM] | cytotoxicity [3] 0.414% [at 0.29 µM] | activity change, negative = cytotoxic [4] 3.51% [at 0.29 µM] | cytotoxicity increase [5] 21.6% [at 0.29 µM] | viability change, negative = cytotoxic [7] 3.98% [at 0.29 µM] | max response [8] 0.0952% | activity change [9] 19.3% [at 0.29 µM, active compounds read high] | cytotoxicity increase [19] -2.83% [at 0.29 µM] | activity change, negative = cytotoxic [10] 3.72% [at 0.29 µM] | cytotoxicity [11] -1.91% [at 0.29 µM] | cytotoxicity increase [12] -3.78% [at 0.29 µM] | activity change, negative = cytotoxicity [13] -3.01% [at 0.29 µM] | cytotoxicity increase [20] 19.4% [at 0.29 µM] | cytotoxicity [14] -4.92% [at 0.29 µM] | cytotoxicity increase [15] -3.17% [at 0.29 µM] | cytotoxicity increase [16] 6.36% [at 0.29 µM] | activity change, negative = cytotoxic [17] 5.82% [at 0.29 µM] | activity change, negative = cytotoxicity [18] 0.653% [at 0.29 µM]
